Data from PubChem BioAssay (EPA / NIEHS).
Activity calls are given as the source filed them. The calls were made as follows: active = hit-call score of the fitted dose curve at least 0.9, where 1 is the maximum; inactive = score below 0.9.

read-out: Cytochrome P450 (CYP1A1), CYP1A1 (gene 1543); experiment: LTEA_HepaRG_CYP1A1: Life Technologies and Expression Analysis (LTEA) Assay for Cytochrome P450 (CYP1A1) using HepaRG (AID 2283454); conditions: mRNA level, 48 h; actives raise or lower the signal
Procedure, shortened: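 Using HepaRG cultures with 0.5% DMSO as vehicle, eight-concentration exposures (max 100 uM) lasted 48 h. Transcript levels were measured by TaqMan qRT-PCR and normalized to ACTB, GAPDH and POLR2A.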

Q: How did the AC50 turn out when CNC(=O)Oc1cccc2c1OC(C)(C)C2 was run?
A: 50 µM (active)

Q: For CCCCCOC(=O)c1ccccc1C(=O)OCCCCC, which AC50 is on record?
A: 18 µM (active)

Q: CC(C)N(Cc1ccccc1)C(=O)C(C)(C)C was tested. Which AC50 did it give?
A: 50 µM (active)

Q: With COP(=S)(OC)SCN1C(=O)c2ccccc2C1=O as the molecule, how does the AC50 read?
A: 30.9 µM (active)

Q: CC(C)(O)c1cnn2c(-c3ccc(F)c(-c4c(F)cccc4C#N)c3)cnc2n1 was tested. Which AC50 did it give?
A: 11.9 µM (active)

Q: With Nc1ccc(Oc2ccc(N)cc2)cc1 as the molecule, how does the AC50 read?
A: 37.5 µM (active)

Q: How did the AC50 turn out when Nc1ccc(Cl)cc1N was run?
A: 1.81 µM (active)

Q: With Oc1ccc2ccc3cccc4ccc1c2c34 as the molecule, how does the AC50 read?
A: 27.5 µM (active)

Q: How did the AC50 turn out when Cn1cc(-c2ccccc2)c(=O)c(-c2cccc(C(F)(F)F)c2)c1 was run?
A: 32.6 µM (active)

Q: How did the AC50 turn out when Cc1cc(N=Nc2ccccc2C)ccc1N was run?
A: 1.05 µM (active)

Q: Which AC50 does the source give for O=C(Nc1ccccc1)c1ccccc1I here?
A: 27.7 µM (active)

Q: CC(C)(C)C(O)(CCc1ccc(Cl)cc1)Cn1cncn1 (centres undefined) was tested. Which AC50 did it give?
A: 6.47 µM (active)

Q: For CCOc1cccc(C2(N3CCN(c4ccccc4)CC3)CCC(C)CC2)c1 (centres undefined), which AC50 is on record?
A: 35.9 µM (active)

Q: CCCCCCCCCCCCCN1CC(C)OC(C)C1 (centres undefined) was tested. Which AC50 did it give?
A: 50 µM (active)

Q: Which outcome does the source give for CCC(C)c1ccc(O)cc1 (centres undefined) here?
A: inactive

Q: How did the outcome turn out when N#CC(Br)(Br)C(N)=O was run?
A: inactive

Q: c1ccc(NNc2ccccc2)cc1 was tested. Which AC50 did it give?
A: 31.6 µM (active)

Q: How did the AC50 turn out when Nc1ccc(N=Nc2ccccc2)cc1 was run?
A: 35.8 µM (active)

Q: How did the AC50 turn out when Cc1ccc(N)c(N)c1 was run?
A: 40.2 µM (active)

Q: With O=P(OCCCl)(OCCCl)OCCCl as the molecule, how does the AC50 read?
A: 76 µM (active)

Q: O=C(Oc1ccc(Br)cc1)N1CCN2CCC1CC2 was tested. Which AC50 did it give?
A: 65.1 µM (active)

Q: How did the AC50 turn out when Nc1ccc(Cc2ccc(N)cc2)cc1 was run?
A: 32.3 µM (active)

Q: Which AC50 does the source give for Cc1ccc(N=C=O)cc1N=C=O here?
A: 40.4 µM (active)

Q: Cc1cccc(N)c1N was tested. Which AC50 did it give?
A: 6.92 µM (active)

Q: Which outcome does the source give for [As]#[In] here?
A: inactive

Q: O=[N+]([O-])c1ccc(Oc2ccc(Cl)cc2Cl)cc1 was tested. Which AC50 did it give?
A: 22.8 µM (active)

read-out: CFLAR gene, CFLAR (gene 8837); experiment: LTEA_HepaRG_CFLAR: Life Technologies and Expression Analysis (LTEA) Assay for CFLAR gene using HepaRG (AID 2283455); conditions: mRNA level, 48 h; actives raise or lower the signal
Procedure, shortened: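 Transcript level by qRT-PCR (normalized to ACTB, GAPDH and POLR2A) after 48 h chemical exposure of HepaRG cells, top concentration 100 uM with half-log steps, 0.5% DMSO vehicle, duplicates; fitted bidirectionally against DMSO baseline.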

Q: How did the outcome turn out when CNC(=O)Oc1cccc2c1OC(C)(C)C2 was run?
A: inactive

Q: Which outcome does the source give for CCCCCOC(=O)c1ccccc1C(=O)OCCCCC here?
A: inactive

Q: How did the outcome turn out when COP(=S)(OC)SCN1C(=O)c2ccccc2C1=O was run?
A: inactive

Q: With CC(C)(O)c1cnn2c(-c3ccc(F)c(-c4c(F)cccc4C#N)c3)cnc2n1 as the molecule, how does the outcome read?
A: inactive

Q: Nc1ccc(Oc2ccc(N)cc2)cc1 was tested. Which outcome did it give?
A: inactive

Q: How did the AC50 turn out when Nc1ccc(Cl)cc1N was run?
A: 33.1 µM (active)

Q: Which outcome does the source give for Oc1ccc2ccc3cccc4ccc1c2c34 here?
A: inactive

Q: How did the AC50 turn out when Cn1cc(-c2ccccc2)c(=O)c(-c2cccc(C(F)(F)F)c2)c1 was run?
A: 9.92 µM (active)

Q: For Cc1cc(N=Nc2ccccc2C)ccc1N, which AC50 is on record?
A: 2.75 µM (active)

Q: With C[C@]12C=CC3=C4CCC(=O)C=C4CC[C@H]3[C@@H]1CC[C@@H]2O as the molecule, how does the outcome read?
A: inactive

Q: For O=C(Nc1ccccc1)c1ccccc1I, which outcome is on record?
A: inactive

Q: How did the outcome turn out when CC(C)(C)C(O)(CCc1ccc(Cl)cc1)Cn1cncn1 (centres undefined) was run?
A: inactive

Q: For CCOc1cccc(C2(N3CCN(c4ccccc4)CC3)CCC(C)CC2)c1 (centres undefined), which outcome is on record?
A: inactive

Q: With CCCCCCCCCCCCCN1CC(C)OC(C)C1 (centres undefined) as the molecule, how does the outcome read?
A: inactive

Q: How did the outcome turn out when CCC(C)c1ccc(O)cc1 (centres undefined) was run?
A: inactive

Q: N#CC(Br)(Br)C(N)=O was tested. Which outcome did it give?
A: inactive

Q: For c1ccc(NNc2ccccc2)cc1, which outcome is on record?
A: inactive

Q: Which AC50 does the source give for Nc1ccc(N=Nc2ccccc2)cc1 here?
A: 20.8 µM (active)

Q: Which outcome does the source give for Cc1ccc(N)c(N)c1 here?
A: inactive

Q: With O=P(OCCCl)(OCCCl)OCCCl as the molecule, how does the outcome read?
A: inactive

Q: For O=C(Oc1ccc(Br)cc1)N1CCN2CCC1CC2, which outcome is on record?
A: inactive

Q: Which outcome does the source give for Nc1ccc(Cc2ccc(N)cc2)cc1 here?
A: inactive

Q: How did the outcome turn out when Cc1ccc(N=C=O)cc1N=C=O was run?
A: inactive

Q: With Cc1cccc(N)c1N as the molecule, how does the AC50 read?
A: 50 µM (active)

Q: For [As]#[In], which outcome is on record?
A: inactive

Q: Which outcome does the source give for O=[N+]([O-])c1ccc(Oc2ccc(Cl)cc2Cl)cc1 here?
A: inactive

read-out: Forkhead box O1 (FOXO1), FOXO1 (gene 2308); experiment: LTEA_HepaRG_FOXO1: Life Technologies and Expression Analysis (LTEA) Assay for Forkhead box O1 (FOXO1) using HepaRG (AID 2283456); conditions: mRNA level, 48 h; actives raise or lower the signal
Procedure, shortened: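 FOXO1 transcript quantified by qRT-PCR after 48 h chemical exposure (top 100 uM, half-log steps, 0.5% DMSO) of HepaRG cells, housekeeping-normalized (ACTB/GAPDH/POLR2A). Changes fitted in both directions relative to vehicle.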

Q: For CNC(=O)Oc1cccc2c1OC(C)(C)C2, which outcome is on record?
A: inactive

Q: Which outcome does the source give for CCCCCOC(=O)c1ccccc1C(=O)OCCCCC here?
A: inactive

Q: How did the outcome turn out when CC(C)N(Cc1ccccc1)C(=O)C(C)(C)C was run?
A: inactive

Q: For COP(=S)(OC)SCN1C(=O)c2ccccc2C1=O, which outcome is on record?
A: inactive

Q: Which outcome does the source give for CC(C)(O)c1cnn2c(-c3ccc(F)c(-c4c(F)cccc4C#N)c3)cnc2n1 here?
A: inactive

Q: With Nc1ccc(Oc2ccc(N)cc2)cc1 as the molecule, how does the outcome read?
A: inactive

Q: Nc1ccc(Cl)cc1N was tested. Which AC50 did it give?
A: 29.4 µM (active)

Q: Oc1ccc2ccc3cccc4ccc1c2c34 was tested. Which outcome did it give?
A: inactive

Q: Cn1cc(-c2ccccc2)c(=O)c(-c2cccc(C(F)(F)F)c2)c1 was tested. Which outcome did it give?
A: inactive

Q: For Cc1cc(N=Nc2ccccc2C)ccc1N, which AC50 is on record?
A: 12.5 µM (active)

Q: How did the outcome turn out when C[C@]12C=CC3=C4CCC(=O)C=C4CC[C@H]3[C@@H]1CC[C@@H]2O was run?
A: inactive

Q: For O=C(Nc1ccccc1)c1ccccc1I, which outcome is on record?
A: inactive

Q: How did the outcome turn out when CC(C)(C)C(O)(CCc1ccc(Cl)cc1)Cn1cncn1 (centres undefined) was run?
A: inactive

Q: Which outcome does the source give for CCOc1cccc(C2(N3CCN(c4ccccc4)CC3)CCC(C)CC2)c1 (centres undefined) here?
A: inactive

Q: For CCCCCCCCCCCCCN1CC(C)OC(C)C1 (centres undefined), which outcome is on record?
A: inactive

Q: Which outcome does the source give for CCC(C)c1ccc(O)cc1 (centres undefined) here?
A: inactive

Q: With N#CC(Br)(Br)C(N)=O as the molecule, how does the outcome read?
A: inactive

Q: With c1ccc(NNc2ccccc2)cc1 as the molecule, how does the outcome read?
A: inactive

Q: Which AC50 does the source give for Nc1ccc(N=Nc2ccccc2)cc1 here?
A: 30.9 µM (active)

Q: Cc1ccc(N)c(N)c1 was tested. Which outcome did it give?
A: inactive

Q: O=P(OCCCl)(OCCCl)OCCCl was tested. Which outcome did it give?
A: inactive

Q: For O=C(Oc1ccc(Br)cc1)N1CCN2CCC1CC2, which outcome is on record?
A: inactive

Q: With Nc1ccc(Cc2ccc(N)cc2)cc1 as the molecule, how does the outcome read?
A: inactive

Q: How did the outcome turn out when Cc1ccc(N=C=O)cc1N=C=O was run?
A: inactive

Q: For Cc1cccc(N)c1N, which outcome is on record?
A: inactive

Q: [As]#[In] was tested. Which outcome did it give?
A: inactive

Q: With O=[N+]([O-])c1ccc(Oc2ccc(Cl)cc2Cl)cc1 as the molecule, how does the outcome read?
A: inactive
